The results in this text go back to PubChem BioAssay AID1069 (NMMLSC, 2008).

Calls of active or inactive are those of the source.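 Rule for the calls: active = high combined rank on largest and smallest cell-count-weighted shift across three tests, rank score above 45, floors 50 and 25 (some results past the limit were not filed as active); inactive = the rest.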

A short description of one assay: LNCaP granularity increase inducers, single-point recheck – cell-based, side scatter shift, flow cytometry, confirmation (AID 1069).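 Note: LNCaP human prostate cancer cells in low-serum medium with charcoal-stripped FBS; percent of cells with raised granularity gated so DMSO controls show 10%.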 The note with it: LNCaP differentiation, 4 d, at 100 µM, stronger effect = higher value. (A flow cytometer gives signals particle by particle.)
As for `Cc1ccccc1-c1nc(CN2CCC(C(=O)NCCCN3CCCC3)CC2)c(C)o1`, the side scatter shift was 40% (inactive).

As to `Cc1cccc(-c2nc(CN3CCCC(C(=O)NC4CCCCC4)C3)c(C)o2)c1` (stereo unspecified), the side scatter shift was 21.4% (inactive).

As to `CCN(CC)CCCNC(=O)c1cc(-c2cccc(Cl)c2)on1`, the side scatter shift was 4.1% (inactive).

For `COc1ccc2cc3c(N)nn(C(=O)Cc4ccccc4OC)c3nc2c1`, the side scatter shift is 20% (inactive).

For the molecule `COc1ccc(CN2C(=O)C(O)(CC(=O)c3c(C)n[nH]c3C)c3ccccc32)cc1OC` (stereo unspecified), the side scatter shift was 9.9% (inactive).

For `c1ccc(CSc2nnc(-c3cccs3)n2Cc2ccco2)cc1`, the side scatter shift was 20% (inactive).

As to `Cc1ccc2c(c1)c1c(n2CC(O)Cn2c(C)nc3ccccc32)/C(=N\O)CCC1` (stereo unspecified), the side scatter shift was 18.8% (inactive).

`CCN1CCN(c2ncc(C(=O)Nc3cc(Cl)c(OC)cc3OC)c3ccccc23)CC1`: the side scatter shift is 53.7% (inactive).

Take `CCOc1ccc2ccccc2c1C(=O)N1CCN(c2ccccc2)CC1`: the side scatter shift was 21.1% (inactive).

On to `O=C(CCn1c(=O)oc2ccccc21)NCCCN1CCN(c2ccc(F)cc2)CC1`, for which the side scatter shift is 25.4% (inactive).

Consider `Cn1c(C(=O)NCCCN2CCN(c3ccccc3F)CC2)cc2c(=O)[nH]c3ccccc3c21`, for which the side scatter shift is 33.3% (inactive).

For the molecule `C=CCn1c(=N)n(CC(O)COc2ccccc2OC)c2ccccc21` (stereo unspecified), the side scatter shift was 13.8% (inactive).

In the case of `Cc1cc(N2C(=O)C3C4C=CC(C4)C3C2=O)ccc1Br` (stereo unspecified), the side scatter shift is 9.6% (inactive).

On to `Cc1oc(-c2ccc(Cl)cc2)nc1CN1CCCC(C(=O)N2CCN(C(=O)c3ccco3)CC2)C1` (stereo unspecified), for which the side scatter shift was 42.1% (inactive).

For the molecule `Nc1cccc2cnccc12`, the side scatter shift was 4.1% (inactive).

For the molecule `COc1ccc(-c2cc(C(=O)NCc3ccc(Cl)cc3)no2)cc1OC`, the side scatter shift was 28.5% (inactive).

Regarding `CC1(C)CC(=O)c2cc(OCC(=O)NCCCN3CCN(c4ccccc4F)CC3)ccc2O1`, the side scatter shift was 27.3% (inactive).

Consider `CC1=C(n2nnc3ccccc32)C(c2ccccc2)C(C#N)=C(N)O1` (stereo unspecified), for which the side scatter shift is 26% (inactive).

In the case of `C=C(C)Cn1c(-c2ccccc2)nc2ccccc21`, the side scatter shift was 6.3% (inactive).

`CCOC(=O)c1ccc(NC(=O)Nc2ccc3c4c(cccc24)C(=O)N3CC)cc1`: the side scatter shift is 34.3% (inactive).

For `CCCCOc1ccccc1NC(=O)Cn1c(-c2nonc2N)nc2ccccc21`, the side scatter shift is 19.2% (inactive).

Turning to `COc1cc2nc(N3CCN(C(=O)C4COc5ccccc5O4)CC3)nc(N)c2cc1OC` (stereo unspecified), the side scatter shift was 0% (active).

`CCCCOC(=O)CSc1nc2c(cc1C#N)C(=O)CC(C)(C)C2`: the side scatter shift is 16.3% (inactive).

As to `CCN(CC)CCCNC(=O)c1cc(-c2ccc(Cl)c(Cl)c2)on1`, the side scatter shift was 22.7% (inactive).

In the case of `Cc1ccccc1-c1nc(CN2CCC(C(=O)NCCCN3CC(C)CC(C)C3)CC2)c(C)o1` (stereo unspecified), the side scatter shift is 54.5% (active).

For the molecule `Cc1ccc2c(c1)c1c(n2CC(O)CNC(CO)(CO)CO)CCCC1` (stereo unspecified), the side scatter shift was 34.3% (inactive).

As to `CN(CC(=O)Nc1ccc2c(c1)OCCO2)S(=O)(=O)c1cccc2cccnc12`, the side scatter shift is 16.8% (inactive).

As for `COc1ccc(Cc2noc(-c3ccc(C)cc3)n2)cc1`, the side scatter shift is 21.4% (inactive).

In the case of `CCN(CC)CCNC(=O)c1nn(-c2ccc(C)cc2)c(=O)c2c1c1ccccc1n2C`, the side scatter shift is 50% (inactive).

For the molecule `Cc1ccc(CNc2nc3ccccc3n3nnnc23)cc1`, the side scatter shift was 33.1% (inactive).

Turning to `COc1ccc(S(=O)(=O)CCC(=O)O)cc1`, the side scatter shift was 16.3% (inactive).

On to `CCOC(=O)N1CCC(NC(=O)c2cc3c(-c4ccc(Cl)cc4)nn(C)c3s2)CC1`, for which the side scatter shift is 22.5% (inactive).

As to `CC1CCCCN1CCNC(=O)c1ccc2c(=O)n(CCc3ccccc3)c(=O)[nH]c2c1` (stereo unspecified), the side scatter shift was 59.5% (active).

`CCc1cc(C)cc(OCCNC(=O)c2ncn[nH]2)c1`: the side scatter shift is 3.5% (inactive).

In the case of `O=C(NCC1CCCO1)C1CC(c2ccc(Cl)c(Cl)c2)=NO1` (stereo unspecified), the side scatter shift was 8.2% (inactive).

As to `Cc1nc2nc(C)c(CCC(=O)NCCCN3CCN(c4cccc(Cl)c4)CC3)c(C)n2n1`, the side scatter shift was 27.9% (inactive).

Regarding `CCOc1cccc(-c2nnc3n2N=C(c2cc(OC)ccc2OC)CS3)c1`, the side scatter shift was 0% (inactive).

For `COc1cccc(-c2cc(C(=O)N3CCCc4ccccc43)no2)c1`, the side scatter shift is 22.2% (inactive).

Still in this assay, the particulars now being: LNCaP differentiation, 4 d, side scatter shift, at 10 µM, stronger effect = higher value.
In the case of `Cc1ccccc1-c1nc(CN2CCC(C(=O)NCCCN3CCCC3)CC2)c(C)o1`, the side scatter shift was 19.4%.

In the case of `Cc1cccc(-c2nc(CN3CCCC(C(=O)NC4CCCCC4)C3)c(C)o2)c1` (stereo unspecified), the side scatter shift was 7.35%.

As for `CCN(CC)CCCNC(=O)c1cc(-c2cccc(Cl)c2)on1`, the side scatter shift turned out to be 4.25%.

As for `COc1ccc2cc3c(N)nn(C(=O)Cc4ccccc4OC)c3nc2c1`, the side scatter shift was 8.05%.

For the molecule `COc1ccc(CN2C(=O)C(O)(CC(=O)c3c(C)n[nH]c3C)c3ccccc32)cc1OC` (stereo unspecified), the side scatter shift was found to be 6.45%.

For the molecule `c1ccc(CSc2nnc(-c3cccs3)n2Cc2ccco2)cc1`, the side scatter shift is 6.7%.

As to `Cc1ccc2c(c1)c1c(n2CC(O)Cn2c(C)nc3ccccc32)/C(=N\O)CCC1` (stereo unspecified), the side scatter shift came out at 10.1%.

With `CCN1CCN(c2ncc(C(=O)Nc3cc(Cl)c(OC)cc3OC)c3ccccc23)CC1`, the side scatter shift is 19.2%.

Take `CCOc1ccc2ccccc2c1C(=O)N1CCN(c2ccccc2)CC1`: the side scatter shift is 1.7%.

With `O=C(CCn1c(=O)oc2ccccc21)NCCCN1CCN(c2ccc(F)cc2)CC1`, the side scatter shift is 4.25%.

In the case of `Cn1c(C(=O)NCCCN2CCN(c3ccccc3F)CC2)cc2c(=O)[nH]c3ccccc3c21`, the side scatter shift is 11.1%.

Regarding `C=CCn1c(=N)n(CC(O)COc2ccccc2OC)c2ccccc21` (stereo unspecified), the side scatter shift worked out at 2.35%.

For `Cc1cc(N2C(=O)C3C4C=CC(C4)C3C2=O)ccc1Br` (stereo unspecified), the side scatter shift amounted to 16.5%.

Consider `Cc1oc(-c2ccc(Cl)cc2)nc1CN1CCCC(C(=O)N2CCN(C(=O)c3ccco3)CC2)C1` (stereo unspecified), for which the side scatter shift is 3.65%.

`Nc1cccc2cnccc12`: the side scatter shift was 6.95%.

With `COc1ccc(-c2cc(C(=O)NCc3ccc(Cl)cc3)no2)cc1OC`, the side scatter shift stood at 7.15%.

Consider `CC1(C)CC(=O)c2cc(OCC(=O)NCCCN3CCN(c4ccccc4F)CC3)ccc2O1`, for which the side scatter shift is 6.5%.

Regarding `CC1=C(n2nnc3ccccc32)C(c2ccccc2)C(C#N)=C(N)O1` (stereo unspecified), the side scatter shift was 6.4%.

Turning to `C=C(C)Cn1c(-c2ccccc2)nc2ccccc21`, the side scatter shift stood at 4.15%.

Take `CCOC(=O)c1ccc(NC(=O)Nc2ccc3c4c(cccc24)C(=O)N3CC)cc1`: the side scatter shift worked out at 8.75%.

Take `CCCCOc1ccccc1NC(=O)Cn1c(-c2nonc2N)nc2ccccc21`: the side scatter shift turned out to be 17.4%.

Turning to `COc1cc2nc(N3CCN(C(=O)C4COc5ccccc5O4)CC3)nc(N)c2cc1OC` (stereo unspecified), the side scatter shift is 55.2%.

Regarding `CCCCOC(=O)CSc1nc2c(cc1C#N)C(=O)CC(C)(C)C2`, the side scatter shift is 5.85%.

Turning to `CCN(CC)CCCNC(=O)c1cc(-c2ccc(Cl)c(Cl)c2)on1`, the side scatter shift was determined as 36.7%.

`Cc1ccccc1-c1nc(CN2CCC(C(=O)NCCCN3CC(C)CC(C)C3)CC2)c(C)o1` (stereo unspecified): the side scatter shift was determined as 78.4%.

For `Cc1ccc2c(c1)c1c(n2CC(O)CNC(CO)(CO)CO)CCCC1` (stereo unspecified), the side scatter shift worked out at 12.4%.

In the case of `CN(CC(=O)Nc1ccc2c(c1)OCCO2)S(=O)(=O)c1cccc2cccnc12`, the side scatter shift turned out to be 3.95%.

For `COc1ccc(Cc2noc(-c3ccc(C)cc3)n2)cc1`, the side scatter shift worked out at 10.1%.

In the case of `CCN(CC)CCNC(=O)c1nn(-c2ccc(C)cc2)c(=O)c2c1c1ccccc1n2C`, the side scatter shift worked out at 5.55%.

Regarding `Cc1ccc(CNc2nc3ccccc3n3nnnc23)cc1`, the side scatter shift was found to be 7%.

On to `COc1ccc(S(=O)(=O)CCC(=O)O)cc1`, for which the side scatter shift is 7.3%.

Consider `CCOC(=O)N1CCC(NC(=O)c2cc3c(-c4ccc(Cl)cc4)nn(C)c3s2)CC1`, for which the side scatter shift was found to be 6.9%.

Regarding `CC1CCCCN1CCNC(=O)c1ccc2c(=O)n(CCc3ccccc3)c(=O)[nH]c2c1` (stereo unspecified), the side scatter shift was determined as 18.2%.

With `CCc1cc(C)cc(OCCNC(=O)c2ncn[nH]2)c1`, the side scatter shift amounted to 0%.

Regarding `O=C(NCC1CCCO1)C1CC(c2ccc(Cl)c(Cl)c2)=NO1` (stereo unspecified), the side scatter shift turned out to be 2.4%.

With `Cc1nc2nc(C)c(CCC(=O)NCCCN3CCN(c4cccc(Cl)c4)CC3)c(C)n2n1`, the side scatter shift stood at 7.4%.

For `CCOc1cccc(-c2nnc3n2N=C(c2cc(OC)ccc2OC)CS3)c1`, the side scatter shift was determined as 14.1%.

Regarding `COc1cccc(-c2cc(C(=O)N3CCCc4ccccc43)no2)c1`, the side scatter shift stood at 1.8%.
